Hits are enriched below; roughly 11% of the tested compounds scored in any of these assays.
Sm TGR inh: blocks Schistosoma mansoni thioredoxin glutathione reductase; Potency, µM (top dose mostly 114 µM), without a hit: top-dose activity change, negative = inhibition, most hits filed as inhibitors; purified TGR, DTNB reduction, TNB absorbance 405 nm; hit rate 3% among 360,000; AID 485364; note: % is set by controls: 0 for no effect and ±100 for the full control effect; nearly all actives have a fitted effect of over 60% in size
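Kinetic colorimetric format: TGR-catalysed, NADPH-driven DTNB reduction monitored via TNB absorbance. Enzyme dispensed at 20 nM; compound exposure 15 min at room temperature before reaction start.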
Pf growth 96h: P. falciparum growth inhibition at 96 hour, primary screen for plastid delayed-death inhibitors; Potency, µM (top dose mostly 28.7 µM), without a hit: top-dose activity change, negative = inhibition, usual class: inhibitors; P. falciparum luciferase reporter growth, 96 h; hit rate 6.9% among 320,000; note: % is set by controls: 0 for no effect and ±100 for the full control effect
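Two parasite generations (96 h, 37 C, 5% CO2) of compound exposure in infected erythrocytes (0.05% parasitemia, 2% hematocrit). Luciferase-reporter P. falciparum; decreased luminescence indicates inhibited growth, aimed at apicoplast-acting delayed death.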
AMA1 RON2 block: AMA1-RON2 (P. falciparum) interaction inhibition; AlphaScreen AMA1-biotinylated RON2 peptide binding; Potency, µM (series often up to 58.2 µM), inactives show at the top dose activity change, negative = inhibition, hits mostly inhibitors; hit rate 0.2% among 360,000; AID 720542;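 note: 0% = vehicle wells and -100% = peptide control; nearly all actives have a fitted effect of over 45% in size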
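AMA1 (3D7) with his tag at 25 nM final met compounds first, then biotinylated RON2 peptide at 25 nM; detection used donor plus acceptor beads, 10 µg/mL apiece, read by AlphaScreen after 30 min at room temperature.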
NS1 function inh: influenza NS1 inhibition; Potency, µM (top dose mostly 46.1 µM), inactives show at the highest dose activity, positive = more growth; hit rate 0.4% among 270,000; AID 2326; calls by dose curve; note: actives are rising curves; nearly all actives have a fitted effect of over 50% in size
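In this qHTS, NS1 from influenza A is expressed in budding yeast, where it slows growth. Cells are switched from glucose to 2% galactose medium (pH 6.0, -URA), treated with compound, and growth recovery is read at OD600.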
Pf growth 48h: inhibits P. falciparum growth in the first generation, 48 h; P. falciparum luciferase growth in erythrocytes, 48 h; Potency, µM (titrated, usually from 28.7 µM), without a hit: top-dose activity change, negative = inhibition, actives largely listed as inhibitors; hit rate 5.9% among 310,000; note: % is set by controls: 0 for no effect and ±100 for the full control effect
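Cell-based growth assay: transgenic P. falciparum expressing firefly luciferase, cultured in red cells within RPMI 1640 containing 0.5% w/v Albumax, 24 mM bicarbonate and gentamycin. A drop in luciferase activity indicates inhibition.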
An asterisk follows results filed as active; ? = inconclusive; · = no result given; [ ] = remark or other dose. Unless noted, calls come from the whole dose curve; as a rule, active = well fitted curve in the direction sought with a large enough effect; inconclusive = small, poorly fitted or top-dose-only effect, or another doubt; inactive = no such curve, though single readings can be large; an effect the other way counts as inactive or inconclusive. Potency is the fitted concentration of half-maximal effect.

SMILES	Sm TGR inh	Pf growth 96h	AMA1 RON2 block	NS1 function inh	Pf growth 48h
Cc1sc2nc(CSc3ccccc3)nc(NCCN(C)C)c2c1C	-1%	5.9µM*	-8%	-2%	?
CCC(C)NC(=O)Cn1c(=O)n(Cc2ccc(C(=O)NCc3ccccc3OC)cc2)c(=O)c2ccccc21 (stereo unspecified)	0%	·	·	·	·
Cc1cccc(-c2cnn(-c3cccc([N+](=O)[O-])c3)c2N)c1	-8%	96%	-24%	-2%	40%
COc1ccc(N2C(=O)C3C4C=CC(C5CC45)C3C2=O)c([N+](=O)[O-])c1 (stereo unspecified)	-27%	48%	-5%	4%	13%
O=C(Nc1ccc(Oc2ccc(Cl)cc2)cc1)c1ncn[nH]1	2%	36%	6%	-20%	9.3µM*
Cc1nnc2c(N3CCN(c4ccc(F)cc4)CC3)nc3ccc(C(=O)c4ccccc4)cc3n12	2%	·	·	·	·
COc1ccc(OC)c(N(CC(=O)NC2CCCC2)S(=O)(=O)c2ccc(OC)c(OC)c2)c1	-22%	5.9µM*	-16%	-2%	?
CCOC(=O)N(C)c1c(CC)nc2c(OCc3ccccc3C)cccn12	·	·	-2%	·	·
C(=C/c1ccccc1)/CN1CCN(C(c2ccccc2)c2ccccc2)CC1	·	7.2µM*	·	·	?
COC(=O)c1c(-c2cccc3ccccc23)csc1NC(=O)Cc1ccc(OC)c(OC)c1	0%	2.6µM*	-10%	3%	·
COc1ccc(CSC(=S)NNc2ccccc2)cc1	·	·	60%	·	·
O=C(NCc1ccc(Cl)c(Cl)c1)c1cc(C2CCCCN2C(=O)c2ccccn2)on1 (stereo unspecified)	·	·	2%	·	·
Cn1c(Cc2ccccc2)[n+](C)c2ccccc21	-2%	?	-21%	·	?
CC(C)(C)OC(=O)N1CCC[C@H]1c1nnc(SCc2ccccc2Cl)o1	0%	?	3%	-56%	?
CCC(=O)NC(=S)NNC(=O)c1ccc([N+](=O)[O-])cc1	-15%	13µM*	?	9%	?
O=S(=O)(c1ccccc1)c1cnn(-c2ccccc2)c1-c1ccc(F)cc1	16%	5.9µM*	-18%	-2%	?
CN(C)CCn1c(=N)n(CC(O)c2ccc(Cl)c(Cl)c2)c2ccccc21 (stereo unspecified)	2%	1%	2%	-4%	0.74µM*
CCC(C)Nc1nc2c(c(=O)n(C)c(=O)n2C)n1Cc1ccc(Cl)cc1 (stereo unspecified)	0%	6.6µM*	9%	0%	?
O=c1nc(N/N=C/c2ccccn2)cn[nH]1	30%	-6%[1.15 µM]	-15%	-11%	1µM*
CCC(=O)N1CCc2cc(Br)cc(S(=O)(=O)Nc3ccccc3C(=O)OC)c21	-3%	·	·	·	·
CN1C[C@@H]2C(c3ccccc3)C3(c4ccc(C#N)cc4)CC2(C3)[C@H]1c1ccccc1 (stereo partly specified)	3%	10µM*	-7%	1%	10µM*
Cc1c(Cl)cccc1Nc1nn2c(=O)c3ccc(C(=O)NCCC4=CCCCC4)cc3nc2s1	-15%	·	·	·	·
CCN(CC)CCOC(=O)c1cc(Cl)c(N)cc1OC	-6%	68%	10%	-1%	33%
CC(C)Oc1cccc(C(=O)C2CCCN(C(=O)CCc3cnn(C)c3)C2)c1 (stereo unspecified)	4%	?	-3%	-7%	69%
COc1ccc(N2CCN(C(=O)COC(=O)c3c(-c4ccccc4)noc3C)CC2)cc1	-1%	-1%	0%	·	-18%
SMILES	Sm TGR inh	Pf growth 96h	AMA1 RON2 block	NS1 function inh	Pf growth 48h
COc1ccc(C2C=C(c3ccc(Cl)c(Cl)c3)Nc3ncnn32)cc1 (stereo unspecified)	19%	·	·	·	·
Cn1c(N/N=C/c2c[nH]c3ccccc23)nc2ccccc21	22%	1.7µM*	?	-2%	7.4µM*
CN(C)N1C(=O)C2C3C=CC(O3)C2C1=O (stereo unspecified)	·	·	-9%	·	·
O=C(CSc1nc2ccccc2c(=O)n1-c1ccc(Cl)cc1)N/N=C/C=C/c1ccccc1[N+](=O)[O-]	1%	9.3µM*	67%	?	?
COc1ccc(S(=O)(=O)N(C)C)cc1NC(=O)CSc1nnc(-c2cccnc2)o1	-2%	2%	16%	·	10%
Cc1ccc(OC(=O)COc2ccccc2C)cc1	-4%	15%	25%	-50%	-2%
CC(CN(C)C)C(C)(O)Cc1ccc(Cl)cc1 (stereo unspecified)	·	2%	·	·	-4%
COc1ccc(CCN(C)C(=O)COc2ccc(N(C)S(=O)(=O)c3ccc(C)cc3)cc2)cc1OC	-6%	10µM*	10%	·	9.3µM*
CN1C(=O)CS/C1=N\NC(=O)COc1cccc2cccnc12	5%	-2%	9%	3%	17%
CCOC(=O)c1sc2ncn(CC(=O)Nc3cccc(C)c3)c(=O)c2c1C	-1%	·	·	·	·
COc1ccc(-n2ncc(S(=O)(=O)c3ccccc3)c2-c2ccc(Cl)cc2)cc1	2%	?	-18%	15%	12µM*
CC1CC(C)CN(CCCNC(=O)c2c(O)nc3ccccn3c2=O)C1 (stereo unspecified)	-1%	?	-4%	·	4.1µM*
C[C@@H]1CN([C@H](C)CO)C(=O)CCCn2nncc2CO[C@H]1CN(C)S(=O)(=O)c1ccc(F)cc1	·	·	8%	·	·
COc1ccc(S(=O)(=O)N2CCOC2CNC(=O)C(=O)NCC(C)C)cc1 (stereo unspecified)	-2%	14%	-4%	2%	-7%
NC(=O)COc1ccc(S(=O)(=O)N2CCCC2)cc1	·	·	-6%	·	·
CCCCCCCCn1c2c(c(=N)c3ccccc31)CCC2	9%	-45%	2%	7%	12%
CC(=O)N1c2c(cc(Br)cc2S(=O)(=O)N2CCN(c3ccccc3)CC2)CC1C (stereo unspecified)	0%	·	·	·	·
O=C1CCC(C(=O)Nc2cc(C(F)(F)F)ccc2-n2cncn2)=NN1	0%	?	34%	2%	?
CCCNC(=O)N1[C@H]2CC[C@@H]1C(C(=O)OC)=C(c1ccc(F)cc1F)C2	-13%	29%	0%	·	39%
CC(C)CCn1nnnc1CN1CCN(C(c2ccccc2)c2ccccc2)CC1	-18%	-44%	0%	·	6.6µM*
CCn1cc(C(=O)N[C@@H](CCSC)C(=O)NCCO)c(=O)c2cc3c(cc21)OCO3	9%	6.6µM*	0%	0%	8.3µM*
CCN(CC)CCn1c(=S)[nH]c2ccc(Cl)cc2c1=O	0%	-1%	22%	1%	12µM*

Screens deposited in PubChem by National Center for Advancing Translational Sciences (NCATS).
